Results from PubChem BioAssay.
The source made the active and inactive calls.

Experiments:
Albumin (Bos taurus) = Albumin (Bos taurus) (UniProt P02769); test: compounds binding labelled BSA control protein – biochemical, small-molecule microarray, Alexa647 label, 635/667 nm fluorescence, artefact control for SMM control protein annotation, profiling panel (AID 1118); settings: BSA-A647 binding, fluorescence 635 nm, higher = more signal;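 further: score merges 667 nm emission intensity and signal-to-noise per printed compound spot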
[1] = probe aXIP binding to arrayed compounds – biochemical, NeuroSMM set, 635/667 nm fluorescence, primary screen (AID 1119); settings: small-molecule microarray, higher = more signal, called active from +8 up or from −8 down;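 further: probe is the protein aXip251-270 applied at 1 µg/mL to compound-printed slides; binding of probe to printed compounds measured as 667 nm fluorescence plus signal to noise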
[2] = probe aNOTCH3 binding on compound microarray – biochemical, small-molecule microarray, 635/667 nm fluorescence, primary screen (AID 1120); settings: higher = more signal;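 further: probe is a biotin-tagged antibody raised against NOTCH3 rather than NOTCH3 protein; score merges spot fluorescence near 667 nm with spot signal to noise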
[3] = probe aNOTCH2 binding on compound microarray – biochemical, small-molecule microarray, 635/667 nm fluorescence, primary screen (AID 1121); settings: higher = more signal;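 further: score merges feature fluorescence read at 667 nm with its signal to noise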
[4] = biological target: Carbonic anhydrase 2 (Homo sapiens) (UniProt P00918); test: compounds binding carbonic anhydrase 2 – biochemical, small-molecule microarray, Alexa647-labelled CAII, profiling panel (AID 1122); settings: CAII-A647 binding fluorescence, higher = more signal
[5] = COS7 lysate on small-molecule microarray, probe aHis, 635 nm (AID 1123); settings: COS7 cell lysate, fluorescence, higher = more signal;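 further: z-score combines 667nm fluorescence intensity with signal-to-noise per printed compound spot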
[6] = probe aLAP1 signal on lysate-treated microarray – cell lysate, small-molecule microarray, COS7 lysate, primary screen (AID 1124); settings: probe aLAP1, fluorescence, higher = more signal;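 further: lysate comes from COS7 cells expressing LAP1 and is applied at 0.3 µg/mL; score merges spot fluorescence near 667 nm with signal-to-noise over triplicate slides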
Sam68 (KHDRBS1) = test: compounds binding KHDRBS1 protein – biochemical, small-molecule microarray, 635 nm fluorescence, primary screen (AID 1125); settings: higher = more signal;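 further: score merges 667 nm channel intensity with signal to noise over triplicate slides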
[7] = test system: Chordin-like protein 2 (CHRDL2); test: compounds binding chordin-like 2 – biochemical, small-molecule microarray, 635 nm fluorescence, primary screen (AID 1126); settings: fluorescence 635 nm, higher = more signal;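 further: printed compound slides probed with Chrdl2 protein at 4 µg/mL for 1 h at 4 C; score merges 667 nm emission intensity with signal to noise over three replicate slides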
[8] = biological target: Concanavalin-A (Canavalia ensiformis) (UniProt P02866); test: compounds binding concanavalin A lectin – biochemical, small-molecule microarray, Alexa647 label, 635 nm, artefact control for SMM control protein annotation, primary screen (AID 1127); settings: ConA-A647 binding fluorescence, higher = more signal;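 further: z combines 667 nm emission intensity with signal-to-noise across three replicate slides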
[9] = compounds binding Alexa647 anti-His antibody – biochemical, small-molecule microarray, 635 nm fluorescence, artefact control for SMM control protein annotation, primary screen (AID 1128); settings: higher = more signal;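 further: score merges feature fluorescence with signal-to-noise for each printed compound spot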
[10] = test system: Human papillomavirus type 1a E7 protein (residues 1-88); test: HPV1a E7 small-molecule binders, primary screen, biochemical, small-molecule microarray, residues 1-88, 635 nm (AID 1129); settings: small-molecule microarray binding, fluorescence 635 nm; higher = more signal
[11] = biological target: Focal adhesion kinase 1 (Homo sapiens) (UniProt Q05397); test: PTK2 protein binding on printed compound slides – biochemical, small-molecule microarray, 635/667 nm fluorescence, BSA, DTT, primary screen (AID 1130); settings: 635 nm fluorescence, higher = more signal;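 further: composite of spot emission at 667 nm and signal to noise over triplicate slides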
[12] = test system: Fibrinogen (Alexa647-labelled); test: Alexa647-fibrinogen binding to printed small molecules – biochemical, small-molecule microarray, 635/667 nm fluorescence, artefact control for SMM control-protein annotation, profiling panel (AID 1131); settings: fibrinogen-A647 binding fluorescence, higher = more signal;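 further: z-score merges 667 nm fluorescence with per-spot signal-to-noise over triplicate slides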
[13] = biological target: Follistatin (Homo sapiens) (UniProt P19883); test: FST protein binding to printed compounds – biochemical, small-molecule microarray, 635/667 nm fluorescence, primary screen (AID 1132); settings: 635 nm fluorescence, higher = more signal
[14] = biological target: Fibroblast growth factor 2 (Homo sapiens) (UniProt P09038); test: basic fibroblast growth factor binding to printed compounds – biochemical, small-molecule microarray, 635/667 nm fluorescence, primary screen (AID 1133); settings: FGF2, fluorescence 635/667, higher = more signal
[15] = JC-1 mitochondrial potential readout, lung cancer cells – cell-based, A549, JC-1 fluorescence, basal, 24 h, 100 nL, profiling panel (AID 1138); settings: higher = more signal;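 further: A549 lung adenocarcinoma cells under basal conditions with no added stimulus; test concentration not given here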
Lefty1 = Lefty1 protein binding to printed compounds – biochemical, small-molecule microarray, 635/667 nm fluorescence, primary screen (AID 1139); settings: fluorescence 635/667, higher = more signal
[16] = test system: wheat germ agglutinin (Triticum aestivum), Alexa647-labelled; test: Alexa647-WGA lectin binding to printed small molecules – biochemical, small-molecule microarray, 635/667 nm fluorescence, artefact control for SMM control-protein annotation, profiling panel (AID 1140); settings: WGA-A647 binding, 635 nm fluorescence, higher = more signal;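 further: score merges 667 nm feature emission with signal to noise over triplicate slides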
[17] = biological target: Luciferin 4-monooxygenase (Photinus pyralis) (UniProt P08659); test: inhibition of purified Photinus pyralis luciferase – biochemical, luminescence, purified enzyme, 2006 set, primary screen (AID 1141); settings: purified firefly luciferase, SteadyGlo luminescence, 30 min; higher = more signal, called active from +8 up or from −8 down;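 further: cell-free assay with purified firefly luciferase at 100 ng per well in PBS; test concentration not given here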
Luciferin 4-monooxygenase (Photinus pyralis), sequence (P08659 whole entry, looked up): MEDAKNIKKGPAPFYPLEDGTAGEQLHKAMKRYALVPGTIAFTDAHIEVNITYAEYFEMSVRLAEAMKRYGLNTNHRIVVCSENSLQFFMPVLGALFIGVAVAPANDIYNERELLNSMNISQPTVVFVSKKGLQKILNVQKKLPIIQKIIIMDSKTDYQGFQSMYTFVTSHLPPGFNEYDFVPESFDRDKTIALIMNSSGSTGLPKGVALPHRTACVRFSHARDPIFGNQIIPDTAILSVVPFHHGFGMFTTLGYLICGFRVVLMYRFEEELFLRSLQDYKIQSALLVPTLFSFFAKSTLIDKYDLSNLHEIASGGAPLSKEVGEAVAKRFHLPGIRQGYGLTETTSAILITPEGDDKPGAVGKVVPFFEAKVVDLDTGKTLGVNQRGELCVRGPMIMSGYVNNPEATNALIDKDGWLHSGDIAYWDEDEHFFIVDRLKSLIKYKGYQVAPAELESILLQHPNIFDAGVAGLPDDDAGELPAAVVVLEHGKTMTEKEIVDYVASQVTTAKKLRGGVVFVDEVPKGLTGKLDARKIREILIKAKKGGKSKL

Albumin (Bos taurus), sequence (P02769 whole entry, looked up): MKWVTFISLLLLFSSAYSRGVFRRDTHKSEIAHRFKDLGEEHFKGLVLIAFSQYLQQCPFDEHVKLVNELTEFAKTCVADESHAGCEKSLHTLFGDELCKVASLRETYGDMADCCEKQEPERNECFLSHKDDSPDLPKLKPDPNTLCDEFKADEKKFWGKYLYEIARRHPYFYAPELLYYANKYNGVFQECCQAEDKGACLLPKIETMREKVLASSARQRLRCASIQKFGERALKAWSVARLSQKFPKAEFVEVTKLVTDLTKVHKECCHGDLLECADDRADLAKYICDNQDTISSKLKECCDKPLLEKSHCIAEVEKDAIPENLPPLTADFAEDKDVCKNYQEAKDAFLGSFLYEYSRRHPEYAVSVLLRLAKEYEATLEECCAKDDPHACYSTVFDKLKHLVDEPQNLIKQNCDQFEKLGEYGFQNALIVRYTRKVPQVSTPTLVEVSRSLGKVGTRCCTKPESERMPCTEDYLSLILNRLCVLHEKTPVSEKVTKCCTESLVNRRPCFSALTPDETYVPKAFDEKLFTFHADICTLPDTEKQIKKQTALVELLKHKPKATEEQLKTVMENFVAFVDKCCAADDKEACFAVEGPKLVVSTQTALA
Concanavalin-A (Canavalia ensiformis), sequence (P02866 whole entry, looked up): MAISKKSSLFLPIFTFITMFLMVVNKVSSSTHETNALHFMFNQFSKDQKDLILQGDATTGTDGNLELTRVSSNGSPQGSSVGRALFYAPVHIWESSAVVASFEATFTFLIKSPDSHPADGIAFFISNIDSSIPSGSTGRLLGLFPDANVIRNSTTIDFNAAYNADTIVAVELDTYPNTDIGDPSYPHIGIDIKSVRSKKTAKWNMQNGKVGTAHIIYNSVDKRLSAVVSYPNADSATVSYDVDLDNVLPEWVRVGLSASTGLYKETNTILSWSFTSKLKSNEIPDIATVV
Focal adhesion kinase 1 (Homo sapiens), sequence (Q05397 whole entry, looked up): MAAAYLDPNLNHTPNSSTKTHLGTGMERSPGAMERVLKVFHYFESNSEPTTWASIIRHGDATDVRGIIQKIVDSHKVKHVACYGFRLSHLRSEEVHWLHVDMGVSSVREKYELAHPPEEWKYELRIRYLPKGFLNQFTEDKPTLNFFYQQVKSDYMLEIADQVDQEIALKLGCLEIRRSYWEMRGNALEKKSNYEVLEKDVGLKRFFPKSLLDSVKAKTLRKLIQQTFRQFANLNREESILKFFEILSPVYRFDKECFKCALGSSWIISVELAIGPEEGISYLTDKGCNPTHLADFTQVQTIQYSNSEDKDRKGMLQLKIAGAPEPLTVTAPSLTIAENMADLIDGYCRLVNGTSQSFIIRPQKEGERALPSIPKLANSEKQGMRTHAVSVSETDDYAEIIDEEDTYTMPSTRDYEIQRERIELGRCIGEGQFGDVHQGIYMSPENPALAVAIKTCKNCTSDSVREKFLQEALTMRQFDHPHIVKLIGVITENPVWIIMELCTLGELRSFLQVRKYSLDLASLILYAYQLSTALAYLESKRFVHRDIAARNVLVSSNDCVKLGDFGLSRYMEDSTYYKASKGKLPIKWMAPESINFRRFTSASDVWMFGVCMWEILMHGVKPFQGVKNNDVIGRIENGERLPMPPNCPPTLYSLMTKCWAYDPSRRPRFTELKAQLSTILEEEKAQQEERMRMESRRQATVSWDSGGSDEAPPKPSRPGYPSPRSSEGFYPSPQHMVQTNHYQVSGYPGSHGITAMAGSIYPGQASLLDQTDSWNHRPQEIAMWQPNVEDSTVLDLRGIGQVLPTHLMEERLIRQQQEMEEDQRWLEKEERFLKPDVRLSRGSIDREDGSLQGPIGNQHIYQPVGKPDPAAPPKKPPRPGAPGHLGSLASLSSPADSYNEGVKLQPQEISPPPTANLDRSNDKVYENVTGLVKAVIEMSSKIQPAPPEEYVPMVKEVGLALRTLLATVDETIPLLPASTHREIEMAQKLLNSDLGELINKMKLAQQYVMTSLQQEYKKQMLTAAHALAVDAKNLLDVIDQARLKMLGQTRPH
Fibroblast growth factor 2 (Homo sapiens), sequence (P09038 whole entry, looked up): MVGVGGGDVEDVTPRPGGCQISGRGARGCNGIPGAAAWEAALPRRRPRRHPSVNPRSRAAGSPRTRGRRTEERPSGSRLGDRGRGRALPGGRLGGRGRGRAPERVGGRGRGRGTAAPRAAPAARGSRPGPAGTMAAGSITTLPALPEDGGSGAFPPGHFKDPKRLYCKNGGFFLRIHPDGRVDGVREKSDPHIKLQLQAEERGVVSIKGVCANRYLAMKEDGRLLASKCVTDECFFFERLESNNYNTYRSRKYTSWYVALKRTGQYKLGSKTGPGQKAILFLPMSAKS
Follistatin (Homo sapiens), sequence (P19883 whole entry, looked up): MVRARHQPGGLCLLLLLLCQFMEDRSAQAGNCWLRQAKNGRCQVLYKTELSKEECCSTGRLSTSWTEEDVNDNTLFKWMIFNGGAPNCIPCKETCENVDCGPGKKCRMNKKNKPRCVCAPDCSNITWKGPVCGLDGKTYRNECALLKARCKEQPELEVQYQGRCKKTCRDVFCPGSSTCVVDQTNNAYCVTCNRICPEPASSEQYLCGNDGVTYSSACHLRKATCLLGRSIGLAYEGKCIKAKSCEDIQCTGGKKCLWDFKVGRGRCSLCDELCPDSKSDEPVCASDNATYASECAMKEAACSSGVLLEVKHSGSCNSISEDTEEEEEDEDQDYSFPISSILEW

SMILES	composite z-score (Albumin (Bos taurus))	composite Z-score [1]	composite z-score [2]	composite z-score [3]	composite z-score [4]	composite z-score [5]	composite z-score [6]	composite z-score (Sam68 (KHDRBS1))	composite z-score [7]	composite z-score [8]	composite z-score [9]	composite z-score [10]	composite z-score [11]	composite z-score [12]	composite z-score [13]	composite z-score [14]	z-score [15]	composite z-score (Lefty1)	composite z-score [16]	z-score [17]
NCCCCCNC(=O)[C@@H]1C[C@@H]2C(=O)NCC(=O)N2[C@@H]1c1cccc(OCCO)c1	0.411	0.401 (inactive)	0.154	-0.0366	0.443	0.506	0.954	1.32	0.788	1.17	2.23	1.16	0.551	0.47	1.45	1.17	-0.552	1.55	0.951	-0.637 (inactive)
COC(=O)c1c2oc(c1C(=O)OC)C(=O)N(Cc1ccccc1)Cc1cn(nn1)C[C@H](Cc1ccccc1)NC(=O)N[C@H](CO)CC2	0.784	0.535 (inactive)	-0.0918	-0.14	0.778	0.87	0.487	0.636	0.369	0.861	0.402	0.848	-0.0924	0.961	0.183	-0.107	0.534	0.717	0.134	0.978 (inactive)
C=C[C@@H](OC)[C@H](OC(=O)Nc1ccc(SC)cc1)c1ccc(O)c(F)c1	0.622	-0.584 (inactive)	0.0337	-0.0891	0.699	2.18	0.683	1.07	0.0611	0.0462	3.07	1.23	0.566	0.763	1.11	0.207	-1.47	0.885	0.679	-1.59 (inactive)
CCOc1cc(C(O)C2C=CC3C(=O)N(c4ccccc4)C(=O)C3N2Nc2ccc(C#N)cc2)ccc1O (stereo not given)	0.876	0.793 (inactive)	0.0638	-0.171	0.877	0.825	0.876	-0.0645	-0.879	1.03	1.29	0.161	0.471	0.961	0.765	-0.667	-0.00105	0.113	0.961	-0.519 (inactive)
CC(=O)NCCCC[C@@H]1NC(=O)[C@@H]2C[C@H](C(=O)NCCCC[N+](C)(C)C)[C@H](c3ccc(O)cc3)N2C1=O	-0.763	0.0463 (inactive)	0.271	-0.0467	0.514	1.18	-0.111	1.29	1.35	1.16	3.1	-0.882	-0.218	0.764	1.48	1.73	-1.12	1.49	-0.23	-0.174 (inactive)
C=CCOC(=O)[C@H]1[C@@H]2C(=O)O[C@@H](c3ccccc3)[C@@H](c3ccccc3)N2[C@@H](c2ccc(OCCOC(=O)[C@@H]3C[C@@H]4C(=O)N5CCC[C@H]5C(=O)N4[C@@H]3c3ccc(O)cc3)cc2)[C@]12C(=O)Nc1ccc(I)cc12	-0.572	0.486 (inactive)	-0.33	-0.118	0.0118	0.897	0.163	0.27	0.851	1.01	0.796	0.246	0.0398	0.664	1.36	1.16	-1.28	0.698	0.671	-0.873 (inactive)
COCC1=C2[C@@H](CCc3ccccc3)OB(O)C[C@@H]2[C@@H]2C(=O)C=CC(=O)[C@@H]2C1	0.739	-0.228 (inactive)	0.334	-0.12	0.295	0.883	0.481	1.31	0.0197	1.02	1.39	0.736	0.238	0.0217	0.648	0.519	-1.23	0.654	0.982	-3.14 (inactive)
C=C[C@@H](COC(C)=O)N(C(=O)OC(C)(C)C)S(=O)(=O)c1ccc(Br)cc1	0.321	0.388 (inactive)	0.0494	-0.0401	0.646	0.155	-0.101	0.827	1.4	1.12	1.5	0.966	0.233	0.741	1.53	1.89	0.307	1.65	1.1	-0.149 (inactive)
O=C1C2C=CC(C(O)c3ccc(Br)cc3)N(Nc3ccccc3F)C2C(=O)N1c1ccccc1 (stereo not given)	0.826	0.0051 (inactive)	-0.038	-0.126	0.762	1.58	0.358	0.68	0.0957	0.667	2.57	0.992	-0.312	0.967	0.0288	-0.265	0.147	-0.107	0.672	1.71 (inactive)
O=C1C2C=CC(C(O)c3ccccc3)N(Nc3ccccc3F)C2C(=O)N1c1ccccc1 (stereo not given)	0.571	-0.158 (inactive)	-0.0879	-0.126	0.811	0.737	0.34	0.246	0.18	0.532	0.513	0.506	0.0669	0.168	-0.0118	-0.248	0.462	0.347	0.0842	0.541 (inactive)
CCOC(=O)C[C@H]1[C@H](OC(=O)Cc2ccc3c(c2)OCO3)[C@@H](NC(=O)Cc2ccc(OC)cc2)c2cc(OCCCO)ccc2N1C(=O)c1ccc2ccccc2n1	0.857	-0.802 (inactive)	-0.0768	-0.11	0.154	1.15	0.199	0.489	0.276	-0.533	0.0036	0.383	-0.345	0.172	0.147	0.211	2.69	0.168	-0.119	-1.7 (inactive)
